Data on 40 compounds can be found in PubChem BioAssay (Tox21).

Results filed as inconclusive are left out. Values without a mark were called inactive. Calls of active or inactive are those of the source. Calls come from the whole dose curve.
% is set by controls: 0 for no effect and ±100 for the full control effect.

Sequence of Peroxisome proliferator-activated receptor delta (Homo sapiens) (Q03181 whole entry, looked up): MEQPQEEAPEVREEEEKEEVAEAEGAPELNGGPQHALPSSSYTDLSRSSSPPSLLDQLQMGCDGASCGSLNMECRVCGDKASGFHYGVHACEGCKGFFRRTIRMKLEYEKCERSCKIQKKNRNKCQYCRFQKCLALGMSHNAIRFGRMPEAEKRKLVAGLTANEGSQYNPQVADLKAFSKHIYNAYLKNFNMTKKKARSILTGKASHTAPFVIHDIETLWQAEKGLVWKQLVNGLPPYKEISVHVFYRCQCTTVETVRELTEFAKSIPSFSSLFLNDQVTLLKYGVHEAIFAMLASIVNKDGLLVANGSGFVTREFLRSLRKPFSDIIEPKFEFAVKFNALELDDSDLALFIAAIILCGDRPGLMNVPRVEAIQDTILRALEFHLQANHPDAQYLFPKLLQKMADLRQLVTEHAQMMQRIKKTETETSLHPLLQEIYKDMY

The test concerns the target Peroxisome proliferator-activated receptor delta (Homo sapiens) (UniProt Q03181). The test is described as follows: qHTS assay to identify small molecule agonists of the peroxisome proliferator-activated receptor delta (PPARd) signaling pathway (AID 743212). The settings on record: HEK293H PPARd-UAS-bla, beta-lactamase FRET ratio, 17 h; series mostly up to 62.6 µM. The text has this: U.S. Tox21 Program National Center for Advancing Translational Sciences [NCATS] NIH Chemical Genomics Center [NCGC] U.S. Environmental Protection Agency [EPA] National Institutes of Environmental Health Sciences [NIEHS] National Toxicology Program [NTP] U.S. Food and Drug Administration [FDA] Tox21 Assay Overview: The peroxisome proliferator-activated receptors (PPARs) are lipid-activated transcription factors of the nuclear receptor superfamily with three distinct subtypes namely PPAR alpha, PPAR delta (PPARd) and PPAR gamma. All these subtypes heterodimerizes with Retinoid X receptor (RXR) and have different physiological functions. […] To identify the compounds that activate PPAR-delta signaling, GeneBLAzer PPAR delta UAS-bla HEK293H cell line (Invitrogen, Carlsbad, CA, USA) containing a beta-lactamase reporter gene under the control of an Upstream Activator Sequence (UAS) was used to screen the Tox21 compound library.
Tox21 Assay Protocol Summary: PPARd-bla cells were dispensed at 3000 cells/6uL/well in 1536-well black wall/clear bottom plates using a Multidrop Combi (Thermo Fisher Scientific, Waltham, MA) dispenser. After the assay plates were incubated at 37 C and 5% CO2 for 5 h, 23 nL of compounds dissolved in DMSO, positive controls or DMSO only was transferred to the assay plate by a Pintool station (Kalypsys, San Diego, CA). The assay plates were incubated at 37C for 17 h. After 1 uL of LiveBLAzerTM B/G FRET substrate was added using a Bioraptr Flying Reagent Dispenser (FRD) workstation (Beckman Coulter, Indianapolis, IN, USA), the plates were incubated at room temperature for 2 h, and fluorescence intensity was measured by an Envision plate reader (PerkinElmer, Shelton, CT).
As to `O=S(=O)(Cl)c1c(Cl)cccc1Cl`, the result was inactive. Take `CC1CCCO1` (stereo not given): the result was inactive. Still for that read-out and setting: to `O=c1[nH][nH]c(=O)c2cc([N+](=O)[O-])ccc12` belongs “inactive”; to `C1=CCC2CC=CC2C1` (stereo not given), “inactive”; to `COC(=O)C1=C(C)NC(C)=C(C(=O)OC(C)(C)CN(C)CCC(c2ccccc2)c2ccccc2)C1c1cccc([N+](=O)[O-])c1` (stereo not given), “inactive”. On to `C=Cc1ccc(OC(C)=O)cc1`, for which the outcome was inactive. The same measure, in the same setting: next, `CC(=O)OC(C)C[N+](C)(C)C` (stereo not given): “inactive”. The same measure, in the same setting: to `CC(=O)OCCC(C)CC(C)(C)C` (stereo not given) belongs “inactive”; to `CC1C(C)(C)C2=C(C(=O)CCC2)C1(C)C` (stereo not given), “inactive”. With `Cc1ccc(N(CC2=NCCN2)c2cccc(O)c2)cc1`, the outcome was inactive. On the same count and under the same terms, to `CCNc1nc(N)nc(Cl)n1` belongs “inactive”; to `CSSc1ccoc1C`, “inactive”; to `COc1cc(OC)c2ccc(=O)oc2c1`, “inactive”. The same measure, in the same setting: next, `CCCCCCCCCCCCCOC(=O)CCSCCC(=O)OCCCCCCCCCCCCC`: “inactive”; `COc1ccc(/C=C/C(=O)c2ccc(OC)cc2OC)cc1`: “inactive”. Consider `O=CNNC=O`, for which the outcome was inactive.

With `CC(C)(C)CCCCCCOC(=O)c1ccccc1C(=O)OCCCCCCC(C)(C)C`, the outcome was inactive. Same read-out and setting: to `CC[C@H]1OC(=O)[C@H](C)[C@@H](O[C@H]2C[C@@](C)(OC)[C@@H](O)[C@H](C)O2)[C@H](C)[C@@H](O[C@@H]2O[C@H](C)C[C@H](N(C)C)[C@H]2O)[C@](C)(O)C[C@@H](C)CN(C)[C@H](C)[C@@H](O)[C@]1(C)O` belongs “inactive”.

Regarding `CC(C)(O)CCc1ccccc1`, the outcome was inactive.

Consider `O=C(Nc1ccc(C(=O)O)c(O)c1)c1ccccc1`, for which the outcome was inactive. On the same count and under the same terms, next, `CC(C)c1ccc(C(=O)N=C(N)N)cc1S(C)(=O)=O`: “inactive”.

For the compound `O=C(O)CCC(=O)c1ccc(-c2ccccc2)cc1`, the result was inactive. The same measure, in the same setting: next, `COc1ccc2nc(S(=O)Cc3ncc(C)c(OC)c3C)[nH]c2c1` (stereo not given): “inactive”; `CC(C)(C)S`: “inactive”. Still for that read-out and setting: to `Cc1ccc2c(c1)CCCN2` belongs “inactive”. As to `O=c1[nH]c2cc(C(F)(F)F)c(N3CCOCC3)cc2n(CP(=O)(O)O)c1=O`, the result was inactive. Take `CC1=CC[C@@H]2C[C@H]1C2(C)C`: the activation is 0.18% [at 13.2 µM]. As to `O=C1[C@@H]2[C@H]3CC[C@H](C3)[C@@H]2C(=O)N1CCCCN1CCN(c2ncccn2)CC1`, the result was inactive. Still for that read-out and setting: next, `CC(=O)C(=O)CC(C)C`: “inactive”. For `CCCCCCC(CO)CCCC` (stereo not given), the result was inactive.

As to `CCCc1nc2c(C)cc(-c3nc4ccccc4n3C)cc2n1Cc1ccc(-c2ccccc2C(=O)O)cc1`, the result was inactive. Regarding `CC(CN(CCN(CC(C)OCCO)CC(C)OCCO)CC(C)OCCO)OCCO` (stereo not given), the result was inactive.

In the case of `COc1ccc(CCN(C)CCCN2CCc3cc(OC)c(OC)cc3CC2=O)cc1OC`, the outcome was inactive. The same measure, in the same setting: next, `CC(=O)c1ccc[nH]1`: “inactive”; `CC(C)COC(=O)c1ccc(O)cc1`: “inactive”; `O=C(O)CN1C(=O)c2cccc3cccc(c23)C1=O`: “inactive”. Regarding `O=C(CCS)OCC(COC(=O)CCS)(COC(=O)CCS)COC(=O)CCS`, the result was inactive. Take `C=CCOC(=O)COCCC(C)C`: the result was inactive. On to `Cc1ccc2nc(N)[nH]c(=O)c2c1Sc1ccncc1`, for which the outcome was inactive. On the same count and under the same terms, to `CCN(Cc1cccc(S(=O)(=O)O)c1)c1ccc(C(=C2C=CC(=[N+](CC)Cc3cccc(S(=O)(=O)O)c3)C=C2)c2ccc(O)cc2S(=O)(=O)[O-])cc1` belongs “inactive”.
